# Screening results deposited in PubChem BioAssay by National Center for Advancing Translational Sciences (NCATS).
# Only some compounds are listed: those with a hit (about 19% of all), similar ones and a draw of the others.
# IL-1B inflam inh – blocks inflammasome-driven IL-1 beta release | THP-1 LPS/ATP IL-1B secretion, AlphaLISA, 16 h; stronger effect = lower value | activity change, % at 57.5 µM | 4.7% of 360,000 active; in the data active = activity change below about -50%; inconclusive = mostly about -30% to -49%
#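 Secreted IL-1B measured by AlphaLISA bead assay after 16 h compound exposure of THP-1 cells; compounds (final up to 57.5 uM) added 1 h before LPS (250 ng/mL) and ATP (1.25 mM) stimulation; lower signal means less secretion.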
# HT1080 IDH1KD tx – toxicity to HT-1080 IDH1 knockdown cells (counter line); HT-1080 IDH1 knockdown viability, ATP luminescence, 48 h; Potency, µM (titrated, usually from 46.1 µM), for the others: at the highest dose activity, negative = toxicity, hits mostly cytotoxic; 2% of 360,000 active;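 note: potency is the fitted concentration of half-maximal effect; 0% = DMSO wells and -100% = cell-free medium wells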
#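 After a 2 h attachment period, IDH1KD HT-1080 cells took pin-transferred compound for 48 h at 37 °C; ATP-based luminescence after 10 min room-temperature reagent incubation reported viability.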
# HT1080-NT tox – kills 2HG-producing HT-1080-NT fibrosarcoma cells; HT-1080-NT fibrosarcoma viability, CellTiter-Glo ATP luminescence, 48 h; 1.6% of 360,000 active; AID 686970; Potency, µM (titrated, usually from 46.1 µM), for inactives: at the top dose activity, negative = less viability, hits mostly cytotoxic;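 note: NT is the 2HG producing partner of a matched IDH1 knockdown line; potency is the fitted concentration of half-maximal effect; 0% = DMSO-treated cells and -100% = media-only wells without cells; nearly all actives have a fitted effect of over 55% in size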
#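 Viability by CellTiter-Glo luminescence after 48 h compound exposure at 37C of HT-1080-NT cells (750/well, RPMI, 5% FBS). % activity scaled between DMSO wells and medium-only wells, then curve-fitted and categorized by curve class.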
# TDP1 cell noCPT – qHTS for Inhibitors of human tyrosyl-DNA phosphodiesterase 1 (TDP1): qHTS in cells in absence of CPT; DT40 Tdp1-/- hTDP1 cells, no CPT, ATP luminescence, 48 h; Potency, µM (top dose mostly 46.2 µM), for inactives: top-dose activity change, negative = growth inhibition, most hits filed as inhibitors; 15% of 420,000 active; note: potency is the fitted concentration of half-maximal effect; nearly all actives have a fitted effect of over 55% in size
#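 Growth of hTDP1-complemented DT40 Tdp1-knockout cells is measured by ATP luminescence after at least 48 hr compound exposure at 37 °C, with DMSO substituting for the 20 nM CPT used in the parallel screen.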
# DT40 TDP1 CPT – DT40-hTDP1 cell growth loss with CPT | Potency, µM (top dose mostly 46.2 µM), for inactives: top-dose activity change, negative = growth inhibition, usual class: inhibitors | chicken DT40 Tdp1-/-;hTDP1 cells + 20 nM CPT, ATP luminescence, 48 h | 12% of 420,000 active | AID 686979; note: potency is the fitted concentration of half-maximal effect; nearly all actives have a fitted effect of over 55% in size
#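 Cell growth measured by CellTiter-Glo luminescence after a minimum 48 h, 37 C compound exposure with 20 nM CPT in Tdp1-knockout DT40 cells stably expressing hTDP1, seeded 400/well; qHTS titration format.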
# Starred values were filed as active, the others as inactive; ? = inconclusive; / = no result shown; [ ] = another dose, or the depositor's remark. Unless noted, calls come from the whole dose curve; as a rule, active = well fitted curve in the direction sought with a large enough effect; inconclusive = small, poorly fitted or top-dose-only effect, or another doubt; inactive = no such curve, though single readings can be large; an effect the other way counts as inactive or inconclusive. Unless noted, % is set by controls: 0 for no effect and ±100 for the full control effect.
SMILES,IL-1B inflam inh,HT1080 IDH1KD tx,HT1080-NT tox,TDP1 cell noCPT,DT40 TDP1 CPT
O=C(NC1CCNCC1)C1CC1,22,10%,2%,-1%,6%
Nc1ccc(Nc2ccncc2)cc1,-11,7%,8%,-3%,5%
CC(C)(C)c1ccc(C(=O)N2CCC(C(=O)NC3CC3)CC2)cc1,19,6%,0%,-13%,-4%
CCN(CC(=O)N1CCOCC1)S(=O)(=O)c1cc(Cl)ccc1Cl,12,-3%,0%,7%,-13%
COc1ccc2oc(=O)c(C(=O)NCc3ccccc3)cc2c1,-17,2%,1%,-10%,?
Clc1ccc(Br)c(-c2nc3ccccc3[nH]2)c1,-15,-3%,-2%,-3%,1%
COc1ccc(-c2nc3c4ccccc4n(CC(=O)Nc4ccc(C(C)C)cc4)c(=O)n3n2)cc1,/,/,/,-16%,?
CN(C)c1ccc2cc(S(=O)(=O)O)cc(O)c2c1,-22,2%,15%,-9%,?
O=C(CNC(=S)N(Cc1ccccc1)Cc1cccnc1)NC1CCCCC1,-3,-2%,0%,?,-7%
CCc1ccc(NC(=O)CSC2=Nc3ccccc3C3=NC(CC(=O)NCc4cccs4)C(=O)N23)cc1 (configuration not stated),/,/,/,4.6µM*,7.3µM*
COc1cc(-c2c(OC)cccc2OC)cc2c1OCCN(C(=O)CCn1nc(C)cc1C)C2,/,/,/,-17%,-5%[9.04 µM]
Cc1ccc(Nc2nc(-c3ccc(S(=O)(=O)N4CCOCC4)cc3)cs2)cc1Cl,-30,16µM*,23µM*,6.5µM*,4.6µM*
Cc1ccccc1N(C(=O)c1snc(C(N)=O)c1N)C(C(=O)NCc1ccccc1)c1ccc(O)cc1 (configuration not stated),-100*,?,?,26µM*,23µM*
O=C(Nc1ccc(N2C(=O)C3CCCCC3C2=O)cc1Cl)c1cccs1 (configuration not stated),11,9%,0%,-2%,-8%
Cc1ccccc1S(=O)(=O)NC(=O)C1(C)CCN1C(=O)C/C=C/c1ccccc1 (configuration not stated),10,1%,20%,-16%,-24%
COc1ccc(NC(=O)CN2CCC(C)CC2)cc1,13,4%,13%,-7%,-1%
COCCN1C(=O)c2ccccc2C(C(=O)NCCCN2CCCC2)C1c1c[nH]c2ccccc12 (configuration not stated),3,12%,11%,26µM*,?
CC(Oc1ccc(F)cc1)C(=O)Nc1cc(C(F)(F)F)ccc1-n1cncn1 (configuration not stated),0,-6%,-9%,?,-21%
N#C/C(=C\Nc1ccc2c(c1)OCCO2)c1nc(-c2ccccc2)cs1,24,11%,15%,?,?
Cc1ccc(-c2csc3ncnc(N4CCN(C(=O)c5ccco5)CC4)c23)cc1,-11,?,?,?,?
COc1ccc(-c2ccc(=O)n(CC(=O)Nc3ccc(C)cc3C)n2)cc1,/,/,/,?,-19%
Cc1nn(C(C)C(=O)N2CCCCC2)c(=O)c2c1sc1ccccc12 (configuration not stated),7,0%,10%,21µM*,?
CCCCc1nc(S(=O)(=O)c2ccc(Cl)cc2)c(N2CCOCC2)o1,3,11%,15%,10%,-5%
CC(=O)c1ccc(NC(=O)c2nc3ccccc3n(C)c2=O)cc1,/,/,/,-25%,-27%
Cc1ccc(S(=O)(=O)NC2CCCC2)cc1C(N)=O,17,5%,0%,2%,-12%
SMILES,IL-1B inflam inh,HT1080 IDH1KD tx,HT1080-NT tox,TDP1 cell noCPT,DT40 TDP1 CPT
NC(=O)N1CCC2(CC1)NC(=O)N(c1ccccc1)N2,15,6.5µM*,10µM*,-3%,28%
O=C(/C=C/c1ccco1)Nc1ccc(Cl)c(-c2nc3cc(Cl)ccc3o2)c1,/,/,/,26µM*,?
CSc1ncnc2c1ncn2CCCN1CCN(c2ccccn2)CC1,30,0%,-1%,16µM*,?
COc1ccc(NC(=S)NNC(=O)c2ccccc2OC(F)F)cc1,-15,3.5µM*,3.5µM*,18µM*,13µM*
O=C(CC1SC(=Nc2ccc(OC(F)F)cc2)N(CCN2CCOCC2)C1=O)Nc1ccc(F)cc1F (configuration not stated),-63*,-16%,-13%,?,?
CN(C)c1ccc(CNc2nc3cc(-c4ccc(F)cc4)sc3c(=O)n2C)cc1,10,?,-19%,?,?
COc1ccccc1C1C(C(N)=O)=C(C)Nc2nc(-c3ccc(Cl)cc3)nn21 (configuration not stated),-25,-3%,-3%,10%,3%
O=C(CS(=O)(=O)c1cccc2nsnc12)N1CCN(c2cccc(C(F)(F)F)c2)CC1,/,/,/,21µM*,8.2µM*
Nc1ccccc1C(=O)NCCCN1CCN(c2cccc(Cl)c2)CC1,?,-2%,9%,-22%,-14%
O=C(CCN1C(=O)c2ccccc2S1(=O)=O)Nc1ccccc1F,-60*,13%,-1%,24%,-9%
CC(C)c1ccc2c(c1)[C@H]1OCC[C@H]1[C@@H](c1cccs1)N2,-2,3.3µM*,2.9µM*,10µM*,16µM*
N#CC1=C(N)C(C#N)(C#N)C2(C(=O)Nc3ccccc32)C2CCCC=C12 (configuration not stated),-53*,-19%[9.24 µM],?,-26%,-20%
COc1ccc(C(=O)NC2CCN(S(=O)(=O)c3ccccc3F)CC2)cc1,-7,9%,9%,-1%,-17%
COc1ccc(C(=O)Oc2cc(-c3ccc4c(c3)OCO4)cc(=O)c3c(C)oc(C)c23)cc1,/,/,/,-30%,?
Cc1ccc(OCC(O)Cn2c(=N)n(CCN3CCCCC3)c3ccccc32)cc1 (configuration not stated),-50*,?,16µM*,23µM*,5.2µM*
Cc1ccccc1C(=O)Nc1ccc(S(=O)(=O)N2CCC(c3nc4ccccc4s3)CC2)cc1,/,/,/,21µM*,13µM*
O=P1(c2ccccc2)C=Cn2c1cc1c2CCCC1 (configuration not stated),22,7%,2%,-6%,7%
CN(C)CCCNc1nc2sc3c(c2c(=O)n1CCc1ccccc1)CCCCC3,/,?,?,16µM*,?
CC1Cc2ccccc2N1C(=O)CN1C(=O)C(=O)N(Cc2ccccc2)C1=O (configuration not stated),2,4%,4%,-1%,-20%
CCCCC(C(=O)NC1CCCC1)N(Cc1ccccc1)C(=O)c1snc(C(N)=O)c1N (configuration not stated),-28,-21%,-25%,21µM*,?
